Bioassay records as filed in PubChem BioAssay.
HT1080-NT tox: kills 2HG-producing HT-1080-NT fibrosarcoma cells; HT-1080-NT fibrosarcoma viability, CellTiter-Glo ATP luminescence, 48 h; AID 686970; actives 1.6% (n = 360,000); Potency, µM (doses to about 46.1 µM), without a hit: top-dose activity, negative = less viability, actives largely listed as cytotoxic;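 further: NT is the 2HG producing partner of a matched IDH1 knockdown line; potency means the concentration at half of the fitted maximal effect; 0% = DMSO-treated cells and -100% = media-only wells without cells; nearly all actives have a fitted effect of over 55% in size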
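Read-out is CellTiter-Glo luminescence after 10 minutes at room temperature, following 48 hours' compound treatment of HT-1080-NT cells (750 cells/well, RPMI, 5% FBS, 37 degrees C).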
IL-1B inflam inh: inhibitors of inflammasome signaling (IL-1 beta secretion); actives 4.7% (n = 360,000); activity change, % at 57.5 µM; AID 743279; THP-1 LPS/ATP IL-1B secretion, AlphaLISA, 16 h; hits give low values; in the data active means activity change below about -50%; inconclusive means mostly about -30% to -49%
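Secreted IL-1B measured by AlphaLISA bead assay after 16 h compound exposure of THP-1 cells; compounds (final up to 57.5 uM) added 1 h before LPS (250 ng/mL) and ATP (1.25 mM) stimulation; lower signal means less secretion.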
HT1080 IDH1KD tx: HT-1080 IDH1 knockdown cell toxicity (counter line); HT-1080 IDH1 knockdown viability, ATP luminescence, 48 h; Potency, µM (highest dose often 46.1 µM), without a hit: at the highest dose activity, negative = toxicity, usual class: cytotoxic; actives 2% (n = 360,000); AID 686971;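 further: potency means the concentration at half of the fitted maximal effect; 0% = DMSO wells and -100% = cell-free medium wells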
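Using the IDH1-knockdown HT-1080 line run in the same batch and compound series as the NT line, viability after 48 h at 37 °C was determined by CellTiter-Glo luminescence and expressed as % activity.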
DT40 TDP1 CPT: DT40-hTDP1 cell growth loss with CPT. chicken DT40 Tdp1-/-;hTDP1 cells + 20 nM CPT, ATP luminescence, 48 h. Potency, µM (top dose mostly 46.2 µM), without a hit: at the highest dose activity change, negative = growth inhibition, most hits filed as inhibitors. actives 12% (n = 420,000). AID 686979; further: potency means the concentration at half of the fitted maximal effect; nearly all actives have a fitted effect of over 55% in size
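Cell growth measured by CellTiter-Glo luminescence after a minimum 48 h, 37 C compound exposure with 20 nM CPT in Tdp1-knockout DT40 cells stably expressing hTDP1, seeded 400/well; qHTS titration format.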
TDP1 cell noCPT: qHTS for Inhibitors of human tyrosyl-DNA phosphodiesterase 1 (TDP1): qHTS in cells in absence of CPT. actives 15% (n = 420,000). DT40 Tdp1-/- hTDP1 cells, no CPT, ATP luminescence, 48 h. AID 686978, 2013. Potency, µM (titrated, usually from 46.2 µM), inactives show at the top dose activity change, negative = growth inhibition, actives largely listed as inhibitors; further: potency means the concentration at half of the fitted maximal effect; nearly all actives have a fitted effect of over 55% in size
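Chicken DT40 Tdp1-/- cells stably complemented with human TDP1 were seeded at 400 cells/well with DMSO in place of 20 nM camptothecin. After compound pinning, cells grew at least 48 hr at 37 °C; viability read by CellTiter-Glo luminescence.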
Starred values were filed as active, the others as inactive; ? = inconclusive; . = no result given; [ ] = remark or other dose. Most compounds without a hit are left out; they make up all but 19% or so of the library. Unless noted, the call rests on the fitted dose curve; in most records, active means well fitted curve in the direction sought with a large enough effect; inconclusive means small, poorly fitted or top-dose-only effect, or another doubt; inactive means no such curve, though single readings can be large; an effect the other way counts as inactive or inconclusive. Unless noted, on the % scale 0 is the no-effect control and ±100 the full control effect.

SMILES	HT1080-NT tox	IL-1B inflam inh	HT1080 IDH1KD tx	DT40 TDP1 CPT	TDP1 cell noCPT
CN1CCN(c2ncc3nc(CCc4ccccc4)c(=O)n(C)c3n2)CC1	.	.	.	23µM*	?
COc1cc(CN(C(=O)c2cccs2)C2CCS(=O)(=O)C2)cc(OC)c1OC (configuration not stated)	4%	0	21%	12%	-1%
CCOC(=O)N1CCN(C(=O)CCc2c(C)nc3c(c(C)nn3-c3ccc(C)c(C)c3)c2C)CC1	-4%	23	-3%	?	16µM*
CCOC1=NC(=C(c2ccccc2)c2ccccc2)OC1=O	0%	-3	5%	0%	-6%
CC(=O)NS(=O)(=O)c1ccc(NC(=S)NC(=O)C2CCC2)cc1	1%	-3	3%	-15%	30%
COc1ccc(C(=O)c2c3ccc(C(F)(F)F)cc3[n+]([O-])n2CCCC(N)=O)cc1	-2%	-2	-2%	1%	-16%
C=CCN(CC=C)C(=O)c1ccc2nc(Cc3ccc(OC)c(OC)c3)oc2c1	-25%	?	?	?	4.6µM*
COc1ccccc1CNC(=O)/C=C/c1ccc(S(=O)(=O)N2CCOCC2)cc1	0%	-15	-11%	-6%	?
NS(=O)(=O)c1ccc(CCNC(=O)c2cc(S(=O)(=O)N3CCCCC3)ccc2Cl)cc1	-4%	14	-4%	-12%	-26%
CCCCCCCCCCOC(=O)Cn1c(COc2ccccc2C)[n+](C)c2ccccc21	23µM*	-97*	12µM*	1.6µM*	1µM*
Cc1cccc(N2CC(c3nc4ccccc4[nH]3)CC2=O)c1 (configuration not stated)	5%	-7	14%	-13%	-9%
Cc1ccc(C)c(SCC(=O)Nc2ccc(S(=O)(=O)Nc3ncccn3)cc2)c1	?	39	-6%	1%	-7%
c1ccc(C(c2ccccc2)N2CCCC3(CCNCC3)C2)cc1	.	.	.	9.2µM*	6.5µM*
COc1ccc(-c2csc(NC(=O)Nc3ccccc3)n2)cc1	-4%	-6	-10%	-29%	-20%
CCc1cccc(NC(=O)CS(=O)Cc2nc(-c3ccc(C)cc3)oc2C)c1 (configuration not stated)	-5%	9	-9%	?	16µM*
COc1cccc(NC(=S)/C(=C(\[O-])c2ccc(OC(F)F)cc2)[n+]2ccccc2)c1	-10%	26	-2%	13µM*	15µM*
O=C(Nc1cccc([N+](=O)[O-])c1)Nc1ccc2c(c1)CCC2	-21%	?	?	21µM*	?
Cc1ccc(S(=O)(=O)NCCc2csc(-c3ccc(Cl)cc3)n2)cc1	.	.	.	12µM*	12µM*
Cc1ccc(CNC(=O)NCc2ccccc2)cc1	13%	43	12%	-13%	0%
COc1cc(-c2cc(C(=O)Nc3cccc(C(C)=O)c3)c3ccccc3n2)cc(OC)c1OC	-25%	-19	?	6.5µM*	?
CCC(=O)c1ccc(/C=C/c2nc3ccccc3n2C)o1	-22%	19	-6%	-18%	?
Cc1noc(/C=C/N(C)C)c1S(=O)(=O)N1CCCC(C(=O)NCc2ccccc2Cl)C1 (configuration not stated)	-9%	11	?	-15%	?
COc1ccc(N2C(N)=NC(N)=NC2(C)C)cc1	9.2µM*	0	8.2µM*	?	0.33µM*
CCN(Cc1ccccc1)S(=O)(=O)c1ccc(F)c(C(=O)Nc2cc(C(F)(F)F)ccc2Cl)c1	.	.	.	16µM*	23µM*
COc1ccc(F)cc1S(=O)(=O)N1CCN(C(=O)c2ccco2)CC1	17%	18	17%	13%	7%
SMILES	HT1080-NT tox	IL-1B inflam inh	HT1080 IDH1KD tx	DT40 TDP1 CPT	TDP1 cell noCPT
CN(C(=O)CSc1nc2ccc(NC(=O)c3cccc(F)c3)cc2s1)c1ccccc1	.	.	.	8.2µM*	6.5µM*
COc1ccccc1NC(=S)N(Cc1ccco1)Cc1cc2ccc(C)c(C)c2[nH]c1=O	?	11	?	0.58µM*	0.58µM*
COc1cc(CCC(=O)OCC(=O)NCCc2ccc(S(N)(=O)=O)cc2)cc(OC)c1OC	16%	-10	9%	9%	10%
C=CCNc1nc(N2CCCC2)nc2ccccc12	-30%	-14	?	16µM*	16µM*
Clc1cccc(CNc2ccn3nc(-c4cccc(OCc5ccccc5)c4)cc3n2)c1	?	-27	9.2µM*	?	?
Cc1nnsc1C(=O)Nc1ccc(S(=O)(=O)N2CCC(C)CC2)cc1	-15%	-55*	-9%	?	10µM*
O=C(COc1ccccc1[N+](=O)[O-])Nc1ccc2oc(=O)ccc2c1	17%	-13	1%	-12%	2%
Nc1nc(N)c2c(Oc3ccc(F)cc3)cccc2n1	.	.	.	13µM*	1.8µM*
COc1ccc(OCC(O)Cn2c(N)nc3c2c(=O)[nH]c(=O)n3C)cc1 (configuration not stated)	16%	28	8%	1%	-27%
CCOC(=O)c1c(C)[nH]c(C)c1C(=O)COC(=O)c1ccc(OC)cc1	0%	-6	-11%	-15%	-16%
COc1ccc(O)c(/C=C2/SC(=S)N(Cc3ccccc3)C2=O)c1	0%	5	1%	?	21µM*
Cc1cc(C(=O)OCC(=O)Nc2c(Cl)cccc2C(F)(F)F)c(C)o1	6%	-9	1%	19%	-6%
CCOc1ccc(OCC)c(NC(=O)CSc2nc3c(c(=O)n(C)c(=O)n3C)n2C(C)C)c1	-46%	-81*	4%[9.24 µM]	16µM*	21µM*
COc1ccc(C)cc1NC(=O)Cn1cc(S(=O)(=O)Cc2ccccc2Cl)c2ccccc21	.	.	.	?	21µM*
Cc1ccc(-n2c(SCc3ccc(C(=O)O)cc3)nnc2-c2ccncc2)cc1	-11%	14	7%	-19%	-6%
Cc1ccc(CS(=O)(=O)Cc2ccc(C(=O)NCCCN3CC(C)CC(C)C3)o2)cc1 (configuration not stated)	-1%	?	0%	-11%	26%
O=C(N/N=C/c1ccco1)c1cc(-c2ccccc2)nc2ccccc12	-24%	30	-24%	?	4.1µM*
CC(C)CC1C(=O)N(Cc2cn(CC3CCCCC3)nn2)CCS(=O)(=O)N1Cc1ccc(-c2cccc(CO)c2)cc1 (configuration not stated)	?	-27	?	21µM*	23µM*
O=C1CC(CC(=O)N2CC3CCCC2C3)(c2cccc(F)c2)C(=O)N1Cc1cccnc1 (configuration not stated)	.	.	.	?	18µM*
CCC(=O)NC(=S)Nc1ccc(NC(=O)c2ccc(Br)o2)cc1	-8%	-54*	5%	-10%	?
O=C(NCCc1c[nH]c2ccccc12)C(=O)NCC1OCCN1S(=O)(=O)c1ccccc1 (configuration not stated)	1%	1	-1%	?	?
O=C(Nc1ccc(Br)cc1F)c1ccncc1	9%	?	4%	-10%	-29%
